The campaign covered roughly 59,000 compounds. About 6,200 (11%) were called active. Not shown: some 9% with an inconclusive outcome. Rule as the data show it: active = max dye-equivalent concentration above about 10 nM; inconclusive = mostly about 1.1 nM to 9.6 nM; inactive = weaker than that. For the sample, actives were picked, then their nearest neighbours and some compounds at random.

This assay is described as follows: qHTS Assay for Spectroscopic Profiling in 4-MU Spectral Region. Particulars: compound autofluorescence, 340/450 nm, 4-MU equivalents; active compounds read high. The text has this:
NIH Molecular Libraries Screening Centers Network [MLSCN] NIH Chemical Genomics Center [NCGC] […] Occasionally, the artifactual effect may originate from the compounds own spectral or other biophysical properties which generally tend to track its assay concentration. Pre-screening/profiling the library with respect to the compounds spectral properties should help one exclude false positives early on. While the most informative fluorescent profiling data set is obtained by performing a full excitation and emission scan of each well by using a monochromator-based plate reader, such an approach is practical only on a very limited scale as scanning each well requires long time. An alternative approach, applied here, is to perform plate reader scans using selected excitation and emission wavelength pairs to generate a multidimensional relational database that correlates compound concentration and the respective relative fluorescence intensity at a given wavelength set. A standard curve of 4-methylumbelliferone (4-MU) present on each plate as six-point concentration series, was used to compute a normalized fluorescence response, termed dye-equivalent concentration, for each compound at each concentration.
NCGC Assay Protocol Summary: Buffer: 100 mM Tris buffer, pH 8.0 Dye standard plate: The wells in columns 1 through 4 of a Kalypsys polypropylene 1536-well compound plate were filled with standard solutions of fluorophore corresponding to the spectral region of interest. Solutions of 4-MU were placed in the following wells: A1, B1: 3 mM, A2, B2: 300 uM, A3, B3: 30 uM, A4, B4: zero (DMSO), C1, D1: 3 uM, C2, D2: 900 nM, C3, D3: 300 nM, C4, D4: zero (DMSO). Assay Steps: Six uL of buffer were dispensed to 1536-well Greiner black plates. Compounds and dye standards (23 nL) were transferred via Kalypsys PinTool. The plates were incubated for 15 min at room temperature, and then read on ViewLux (Perkin-Elmer) High-throughput CCD imager using 340 nm and 450 nm excitation and emission filter set. Keywords: NIH Roadmap, MLSCN, MLI, MLSMR, qHTS, NCGC, Fluorescent Profiling, 4MU, 4-MU
In general terms: qHTS replaces the single test concentration by a dilution series.
With `O=C1c2ccccc2C(O)N1Cc1ccccc1` (configuration not stated), the max dye-equivalent concentration is 25 nM (active).
To `CC(=O)N1CCC2(CCCN(Cc3ccccc3)C2)CC1` belongs “inactive”; to `Cc1ccccc1CSc1nnc(-c2cccnc2)n1N`, “inactive”.
On to `CCC(c1nnnn1C1CCCC1)N(Cc1cccs1)Cc1cc2cccc(C)c2[nH]c1=O` (configuration not stated), for which the max dye-equivalent concentration result was “inactive”.
Regarding `O=C(O)C1C2C=CC(C2)C1C(=O)N1CCN(CCO)CC1` (configuration not stated), the max dye-equivalent concentration result is “inactive”.
Take `CC1CCc2c(sc3c2C2=NS(=O)(=O)CCN2C=N3)C1` (configuration not stated): the max dye-equivalent concentration was 26 nM (active).
On to `Cc1cc(C)c2nc(N3CCCC3)c(C#N)cc2c1`, for which the max dye-equivalent concentration was 130 nM (active).
Turning to `O=C(O)[C@H](CCc1ccccn1)c1ccccc1`, the max dye-equivalent concentration entry is “inactive”.
With `C=CCNC(=O)c1ccc(C)c(Br)c1`, the max dye-equivalent concentration entry was “inactive”.
`CN1CCN(c2ncncc2-c2ccc(C(=O)N(C)C)cc2)CC1`: the max dye-equivalent concentration result is “inactive”.
On to `Cc1ccc(C(=O)NC2CCN(C(=O)N3CCOCC3)CC2)cc1`, for which the max dye-equivalent concentration result is “inactive”.
`Cc1cc(C)cc(NC(=O)C2CCN(c3nc(C)cc(C)n3)CC2)c1`: the max dye-equivalent concentration result is “inactive”.
As for `CN1CCCC(OC(=O)COc2ccc(Br)cc2)C1` (configuration not stated), the max dye-equivalent concentration entry is “inactive”.
For the compound `Cc1ccc(N(C(=O)CC2NC(=O)NC2=O)C2(C(=O)NC3CCCC3)CCCCC2)cc1` (configuration not stated), the max dye-equivalent concentration result is “inactive”.
On to `CCc1ccc2oc(-c3ccc(N)cc3)nc2c1`, for which the max dye-equivalent concentration was 120 nM (active).
For the compound `Cc1cccc(-n2ncc3c(N4CCc5ccccc54)ncnc32)c1`, the max dye-equivalent concentration is 18 nM (active).
With `CC1CCCN(C(=O)Cn2c(=O)oc3ccccc32)C1` (configuration not stated), the max dye-equivalent concentration result was “inactive”.
Take `CCC(C(=O)NC1CCCC1)N(C(=O)c1snc(C(N)=O)c1N)c1ccc2c(c1)OCCO2` (configuration not stated): the max dye-equivalent concentration result is “inactive”.
The value for `O=S(=O)(/C=C/c1ccccc1)NCCc1ccccn1` was “inactive”; that for `Cc1ccc(C(=O)O)cc1S(=O)(=O)NCC1CCCO1` (configuration not stated) was “inactive”; that for `O=C1C2(c3ccccc3)CN(CCCO)CC1(c1ccccc1)CN(CCCO)C2` was “inactive”.
Regarding `CCN1CCc2c(C#N)c(NCc3ccccc3)nc(NCCO)c2C1`, the max dye-equivalent concentration was 430 nM (active).
For the compound `Cc1cc(C)c2c(c1)cc(C)c1nnc(SCC(=O)Nc3cc(C)on3)n12`, the max dye-equivalent concentration result is “inactive”.
Take `CCCCCOC(=O)NCCOC(=O)Nc1ccc(C(=O)OCC)cc1`: the max dye-equivalent concentration entry is “inactive”.
For `Cc1nc2ccccc2c(=O)n1CCCn1ccnc1`, the max dye-equivalent concentration result is “inactive”.
As for `COc1ccc(NS(=O)(=O)c2ccc(NC(=O)C(C)(C(F)(F)F)C(F)(F)F)cc2)nn1`, the max dye-equivalent concentration is 20 nM (active).
On to `CCOc1ccc2cc(C#N)c(SCC(=O)OC)nc2c1`, for which the max dye-equivalent concentration was 37 nM (active).
Regarding `CSc1nnc(-c2ccncc2)n1CCCN1CCCC1=O`, the max dye-equivalent concentration entry is “inactive”.
To `O=C(Nc1ccc(-c2nnc(-c3ccccc3)o2)cc1)C1CCCO1` (configuration not stated) belongs “inactive”.
The value for `O=C(c1csnn1)N1CCC2(CCN(Cc3nccs3)CC2)CC1` was “inactive”; that for `COc1ccc(-c2nnc(SCC(=O)c3cccs3)o2)c(OC)c1` was “inactive”.
The value for `Cc1noc(C)c1-c1cc(NCc2cccnc2)ncn1` was “inactive”; that for `O=C(NC1CCCCC1)c1ccc2c(=O)n(CC3CCCO3)c(=O)[nH]c2c1` (configuration not stated) was 16 nM (active).
`CCC[C@H]1C(=O)N2C(N(C)C)=Nc3ccc(C)cc3N2C1=O`: the max dye-equivalent concentration entry is “inactive”.
With `CCOc1ccc2[nH]c(=O)c(C(c3nnnn3CCOC)N3CCOCC3)cc2c1` (configuration not stated), the max dye-equivalent concentration was 720 nM (active).
As for `COc1ccc(S(=O)(=O)Nc2c(C)n(C)n(-c3ccccc3)c2=O)cc1`, the max dye-equivalent concentration result was “inactive”.
Take `Clc1cccc(-c2nc3nc4ccccc4nc3n2Cc2ccco2)c1`: the max dye-equivalent concentration was 110 nM (active).
As to `O=c1[nH]nc(Cc2ccccn2)c2ccccc12`, the max dye-equivalent concentration result was “inactive”.
Take `CN1CCC2(CC1)CCN(S(=O)(=O)c1ccccc1)CC2`: the max dye-equivalent concentration result was “inactive”.
On to `O=C(NCc1cn2ccsc2n1)Nc1cccc(Cl)c1`, for which the max dye-equivalent concentration entry was “inactive”.
As to `Oc1c(CN2CCOCC2)ccc(CN2CCOCC2)c1O`, the max dye-equivalent concentration entry was “inactive”.
On to `CC1(C)C2CCC1(C)C(OC(=O)CCn1ccnc1)C2` (configuration not stated), for which the max dye-equivalent concentration result is “inactive”.
In the case of `COc1ccc(C)cc1NC(=O)c1[nH]c(C)c(C(C)=O)c1C`, the max dye-equivalent concentration result is “inactive”.
For `CC12CCC(C(=O)N3CCN(c4ncccn4)CC3)(c3nc4ccccc4nc31)C2(C)C` (configuration not stated), the max dye-equivalent concentration entry is “inactive”.
Consider `O=C(Nc1cc(N2CCOCC2)ncn1)NC1(C(F)(F)F)Oc2ccc(Cl)cc2O1` (configuration not stated), for which the max dye-equivalent concentration result is “inactive”.
Turning to `CC1Cc2ccccc2N1C(=O)CSc1nc2ccccc2o1` (configuration not stated), the max dye-equivalent concentration entry was “inactive”.
For the compound `c1ccc(-c2[nH]ncc2-c2nc3ccccc3[nH]2)cc1`, the max dye-equivalent concentration entry was “inactive”.
With `CCC(C)(C)NC(=O)C(c1cccn1C)N(Cc1ccc(C)cc1)C(=O)Cn1nnc2ccccc21` (configuration not stated), the max dye-equivalent concentration result was “inactive”.
The value for `COC(=O)[C@H](Cc1ccccc1)NC(=O)N1CC(C)OC(C)C1` (some centres not stated) was “inactive”.
To `CCOC(=O)CSc1nnc(CNc2ccc(F)cc2)o1` belongs “inactive”; to `O=c1c(-c2cc(F)cc(F)c2)nc2cnc(Oc3ccccc3)nc2n1C[C@H]1CCCO1`, 12 nM (active).
For the compound `Cc1ccc(OCc2nc(C#N)c(N3CCCC3)o2)cc1`, the max dye-equivalent concentration result is “inactive”.
As to `COc1ccc(OC)c(-n2cc3c(=O)n(C)c(=O)n(C)c3c2)c1`, the max dye-equivalent concentration entry is “inactive”.
To `CNC(=O)Nc1cc(C(C)(C)C)no1` belongs “inactive”; to `Cc1nn2c3cc(N4CCOCC4)ccc3nc2c2ccccc12`, “inactive”; to `CCCn1c(=NC(C)=O)c(C(=O)OCC)cc2c(=O)n3ccccc3nc21`, 3500 nM (active).
On to `CS(=O)(=O)N(CC(=O)NCc1ccco1)c1ccc2c(c1)OCO2`, for which the max dye-equivalent concentration is 27 nM (active).
On to `CCCCCCn1c(CN2CCCC(C)C2)nc2c1c(=O)n(C)c(=O)n2C` (configuration not stated), for which the max dye-equivalent concentration entry was “inactive”.
Take `CCC(=O)NC(=Nc1nc2ccccc2s1)NC(=O)CC`: the max dye-equivalent concentration was 150 nM (active).
As to `Cc1ccccc1C(OCC(O)CN1CCCCC1CCO)c1ccccc1` (configuration not stated), the max dye-equivalent concentration result was “inactive”.
For `Cc1cc(=O)[nH]c(SCc2cc(Cl)ccc2OC(F)F)n1`, the max dye-equivalent concentration entry is “inactive”.
Regarding `OCc1nc(CO)n(Cc2ccccc2)n1`, the max dye-equivalent concentration result is “inactive”.
Consider `Cc1nn(C)c(C)c1S(=O)(=O)N1CCc2ccccc21`, for which the max dye-equivalent concentration result was “inactive”.
On to `CCn1c(Cc2ccccc2)nnc1SCc1nc2ccccc2c(=O)[nH]1`, for which the max dye-equivalent concentration entry is “inactive”.
In the case of `Cc1ccc2c(NC(=O)C3CC3)cccc2n1`, the max dye-equivalent concentration result was “inactive”.
For the compound `COc1cccc(N2CC(C(=O)Nc3c(C)cccc3C)CC2=O)c1` (configuration not stated), the max dye-equivalent concentration is 20 nM (active).
As to `COc1cccc(NC(=O)CN(C)S(=O)(=O)c2ccc(C)cc2)c1`, the max dye-equivalent concentration result was “inactive”.

These data come from PubChem BioAssay AID589 (National Center for Advancing Translational Sciences (NCATS), 2007).
